# Screening data as filed in PubChem.
# Pol III holo inh: qHTS Assay for Inhibitors of DNA Polymerase III Holoenzyme System | reconstituted DNA polymerase III holoenzyme replication, biochemical | Potency, µM (doses to about 57.1 µM), inactives show at the highest dose activity change, negative = inhibition | 71,000 compounds, 0.25% hits | AID 603, 2007; also: % is scaled to controls: 0 for no effect and ±100 for the full control effect
#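 Reconstituted *E. coli* holoenzyme (0.35 nM Pol III, 1 nM beta, 154 nM SSB, 2 nM primase) was preincubated with compound for 15 min at RT. Synthesis on 1.4 nM ssM13Gori ran 35 min, then was stopped with PicoGreen/EDTA and read as dsDNA fluorescence.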
# Caspase-1 inhib: qHTS Assay for Allosteric/Competitive Inhibitors of Caspase-1; Potency, µM (series often up to 57.5 µM), without a hit: at the top dose activity change, negative = inhibition, usual class: inhibitors; 75,000 compounds, 0.03% hits; Caspase-1 enzyme, Ac-WEHD-AFC fluorogenic rate;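 also: plate controls were vehicle for no effect and no substrate for full effect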
# Tau fil binding: qHTS Assay for Tau Filament Binding | Microtubule-associated protein tau (Homo sapiens), P10636 | recombinant tau filaments, thioflavin S fluorescence, 15 h; filaments grown with octadecylsulfate alongside compound | Potency, µM (series often up to 57.1 µM), without a hit: at the highest dose activity change, negative = inhibition | 71,000 compounds, 2% hits | AID 596, 2007;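 also: % is scaled to controls: 0 for no effect and ±100 for the full control effect; actives lower thioflavin S fluorescence by blocking filaments or displacing dye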
#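 Tau 2 uM in ThS buffer dispensed; compound added; 60 uM ODS added (finals 1 uM tau, 30 uM ODS); 15 h 37 C; fluor ex450/em510.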
# ALOX15 inhib: qHTS Assay for Inhibitors of 15-hLO (15-human lipoxygenase); Polyunsaturated fatty acid lipoxygenase ALOX15 (Homo sapiens), P16050; purified 15hLO-1, xylenol orange hydroperoxide absorbance; Potency, µM (top dose mostly 57.1 µM), inactives show top-dose activity change, negative = inhibition, hits mostly inhibitors; 74,000 compounds, 1.4% hits; AID 887, 2007; also: % is scaled to controls: 0 for no effect and ±100 for the full control effect; nearly all actives have a fitted effect of over 55% in size
# Target sequence (P16050 whole entry, looked up): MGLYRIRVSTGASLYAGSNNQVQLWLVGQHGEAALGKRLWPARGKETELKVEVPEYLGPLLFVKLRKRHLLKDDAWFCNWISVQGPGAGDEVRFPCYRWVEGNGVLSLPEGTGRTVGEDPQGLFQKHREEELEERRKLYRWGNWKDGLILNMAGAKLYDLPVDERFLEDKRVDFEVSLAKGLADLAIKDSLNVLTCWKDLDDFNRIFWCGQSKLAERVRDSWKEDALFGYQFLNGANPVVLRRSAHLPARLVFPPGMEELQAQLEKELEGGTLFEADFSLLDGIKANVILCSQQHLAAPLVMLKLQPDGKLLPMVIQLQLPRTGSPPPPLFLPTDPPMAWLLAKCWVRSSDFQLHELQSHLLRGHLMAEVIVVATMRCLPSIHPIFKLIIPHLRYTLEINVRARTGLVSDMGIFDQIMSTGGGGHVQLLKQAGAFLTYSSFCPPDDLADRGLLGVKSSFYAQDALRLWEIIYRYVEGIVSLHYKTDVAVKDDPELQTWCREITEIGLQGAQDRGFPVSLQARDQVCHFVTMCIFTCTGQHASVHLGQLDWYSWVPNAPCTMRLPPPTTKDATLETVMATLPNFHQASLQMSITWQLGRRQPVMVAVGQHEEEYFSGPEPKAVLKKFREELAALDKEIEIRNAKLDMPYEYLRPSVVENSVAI
#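 40 nM 15hLO-1 + cpd, 15 min RT; start w/ 50 uM AA (final), 6 min RT; stop/detect w/ 200 uM XO + 300 uM Fe(II) in 50 mM H2SO4, 30 min; A573/A405. Buffer 25 mM Hepes pH 7.5, 0.01% Triton X-100. No-enzyme wells as negative control.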
# Casp7 inh: qHTS Assay for Allosteric/Competitive Inhibitors of Caspase-7; recombinant caspase-7, Ac-DEVD-AFC fluorescence rate; Potency, µM (doses to about 57.5 µM), without a hit: at the highest dose activity change, negative = inhibition, hits mostly inhibitors; 75,000 compounds, 0.02% hits; P55210; active = well fitted inhibition curve with a large enough effect in the main read-out, with a control signal flat, not every such curve was filed as active; inconclusive = small, poorly fitted or top-dose-only effect, or a change in a side signal; also: % of control where 0% means no effect
# Starred values were filed as active, the others as inactive; ? = inconclusive; nt = no result given; ! = not confirmed by another sample; [ ] = remark or other dose. Hits are enriched below; roughly 3.2% of the tested compounds scored in any of these assays. Unless noted, calls follow the shape of the dose curve; as a rule, active = well fitted curve in the direction sought with a large enough effect; inconclusive = small, poorly fitted or top-dose-only effect, or another doubt; inactive = no such curve, though single readings can be large; an effect the other way counts as inactive or inconclusive. Potency is read from the fitted curve at half-maximal effect.
SMILES,Pol III holo inh,Caspase-1 inhib,Tau fil binding,ALOX15 inhib,Casp7 inh
Cc1cc(Nc2ccccc2N2CCOCC2)n2ncnc2n1,-6%,-1%,20µM*,17%,-1%
Cc1cc(NS(=O)(=O)c2ccc(Nc3nc(-c4sc(N)nc4C)cs3)cc2)no1,1%,-4%,23%,-25%,-1%
CCN(CC)c1ccc(NC(=O)c2ccc(Br)o2)cc1,3%[11.4 µM],-3%,3.2µM*,-30%[11.4 µM],-1%
CCOc1cc(S(=O)(=O)NCc2ccc3c(c2)OCO3)c(C)cc1C,-3%,-2%,16µM*,-12%,-3%
COCCOC(=O)C1=C(C)NC(C)=C(C(=O)OC(C)C)[C@@H]1c1cccc([N+](=O)[O-])c1,-2%,3%,32µM*!,-5%,-3%
Cc1ccccc1OCCCCCNCCO,nt,-3%,nt,3%,-2%
COc1ccc(CCNc2cc(=O)[nH]c(N)n2)cc1,-8%,-3%,16µM*,-10%,-5%
C/C=C(/C(=C/C)c1ccc(O)cc1)c1ccc(O)cc1,nt,0%,nt,25µM*,-1%
CCOc1ccc(C(=O)Nc2ccc(N3CCN(C)CC3)cc2)cc1Br,-4%,-1%,10µM*,?,1%
On1onc2c3cc(-c4ccccc4)nc3ccc21,-8%,-5%,13µM*,-30%,-10%
Cc1ccccc1OC1C=CC(c2ccccc2)OC1CO (stereo unspecified),nt,-4%[11.5 µM],nt,10%[11.4 µM],1%[11.5 µM]
O=C(c1cc2ncc(Br)cn2n1)N1CCN(C(=O)c2ccco2)CC1,25µM*,3%,10%,-10%,-1%
COCc1cc(CN2CCCC2)c(O)c2ncccc12,-3%,-6%,-16%,2.5µM*,-6%
CC(=O)Nc1nc(C)c(-c2csc(Nc3ccc(O)cc3)n2)s1,-2%,0%,?,13µM*,-2%
CCOC(=O)CSc1cc(=O)n(C)c2cc(Cl)ccc12,-3%,0%,0%,13µM*,-2%
CCN(CC)c1ccc(NC(=O)c2cnc3ccccn3c2=O)c(C)c1,nt,-2%,nt,-19%,2%
O=c1c(-c2ccccc2)nc2cncnc2n1Cc1ccccc1Cl,-11%,-13%,?,4%,-9%
Cc1ccc(N(C)C)cc1,2%,4%,-10%,-3%,1%
CCCC(=O)N(c1ccc2oc(=O)sc2c1)S(=O)(=O)c1cccs1,-7%,0%,4%,16µM*,0%
O=C(Nc1ccc(S(=O)(=O)NCCc2ccccc2)cc1)c1ccc(Br)o1,0%,-5%,48%,-24%,-9%
Cn1c(CNc2nc3ccccc3n2C)nc2ccccc21,4%,0%,14%,15%,0%
CCc1cc(C(C)=O)c(O)cc1OCCCCCC(C)(C)c1nn[nH]n1,nt,-4%,nt,20µM*,-8%
CCN1CCN(c2nc(SC)nc3sc4c(c23)CC(C)(C)OC4)CC1,-7%,-9%,-1%,-12%,-10%
Cc1ccc(-c2csc(NC(=O)c3ccno3)n2)cc1,-8%,-1%,32µM*,-18%,-10%
Cc1cc(O)ccc1Nc1nc(-c2sc(N)nc2C)cs1,5%,-1%,-13%,6%,0%
SMILES,Pol III holo inh,Caspase-1 inhib,Tau fil binding,ALOX15 inhib,Casp7 inh
COC(=O)C/C=C\[C@@H](C)[C@@H](/C=N\OC[C@@H](O)[C@H]1O[C@H]2OC(C)(C)O[C@H]2[C@@H]1O)NS(=O)(=O)c1ccc(C)cc1,nt,-1%[11.5 µM],nt,9%[11.4 µM],1%[11.5 µM]
CCC(=O)[C@]12O[C@@]3(C4C(=O)OCCC41)N(CC)C(C)=C(C(=O)OC)C(c1ccccc1)N3C2=O (stereo partly specified),nt,0%[11.5 µM],nt,16%[11.4 µM],2%[11.5 µM]
C=CC1=C(C)C2=NC1=CC1=NC(=CC3=NC(=CC4=NC(=C2)C(C)=C4CCC(=O)O)C(CCC(=O)O)=C3C)C(C=C)=C1C.[Zn],25µM*,-11%,0.79µM*,10µM*,-11%
COC(=O)Cc1ccc(NC(=O)c2ccc(Br)o2)cc1,-2%,-1%,-5%,1%,0%
CC(=O)N1CCN(c2ccc(Nc3ncnc4c3oc3ccccc34)cc2)CC1,-2%,-2%,25µM*,-14%,-1%
Cc1ccc2c(c1)NCCO2,-7%,-1%,32µM*,-15%,-2%
CN=C(NC#N)Nc1ccc(C2=NNC(=O)C[C@@H]2C)cc1,-4%,-3%,40µM*!,?,-2%
O=C(Cn1cnnn1)OCC(=O)c1ccc(Cl)s1,2%,-4%,10µM*,-26%,-11%
CC(C)COC(=O)C(C#N)c1nc2ccccc2nc1N1CCN(Cc2ccccc2)CC1 (stereo unspecified),-1%,-10%,2µM*,5%,-11%
Oc1ccccc1C(=S)N1CCCCCC1,-5%,1%,25µM*,?,-1%
C[C@@H](CNC(N)=O)NC(N)=O,-7%[11.4 µM],1%[11.5 µM],-1%[11.4 µM],11%[11.4 µM],1%[11.5 µM]
Cc1ccnc(NC(=O)CN(C)S(=O)(=O)c2cccc3nsnc23)c1,-1%,-8%,-1%,1%,-1%
CC(=O)Nc1cccc(C)c1,-1%,-1%,-10%,-8%,0%
O=C1C=CC(=O)C2=C1C1c3ccccc3C2c2ccccc21,nt,-1%,nt,0.79µM*,0%
CCC1(CC)NC(=O)N(CC(=O)Nc2sc3c(c2C(N)=O)CCC3)C1=O,20µM*,-11%,32%,?,-20%
CN1CCN(c2ccc(NC(=O)c3ccc4c(c3)OCO4)cc2)CC1,-3%,-3%,-28%,4%,0%
O=c1c(-c2cc(F)cc(F)c2)nc2cnc(N3CCNCC3)nc2n1Cc1cccs1,-8%,nt,?,-6%,?
Fc1ccc(-c2nnc3ccc(N4CCc5ccccc5C4)nn23)cc1,-8%,-3%,170%,25µM*,-12%
CCOC(=O)C1=C(C)NC(C)=C(C(=O)OC)[C@@H]1c1cccc([N+](=O)[O-])c1,-8%[25.6 µM],3%[25.7 µM],-27%[25.6 µM],-8%[25.6 µM],0%[25.7 µM]
CC(=O)N1CCN(c2ccc(NC(=O)c3ccc4c(c3)OCCO4)cc2)CC1,-7%,1%,-24%,-2%,-3%
CCCC1OC2CC3C4CCC5=CC(=O)C=CC5(C)C4C(O)CC3(C)[C@]2(C(=O)CO)O1 (stereo partly specified),nt,-3%,nt,-1%,-1%
Cc1ccc(CNC(=O)C2CNc3cc(C)ccc3O2)cc1 (stereo unspecified),-9%,-2%,-5%,1%,0%
